This note sets out measurements from PubChem BioAssay.

The assay has as its system PRMT1 (protein arginine N-methyltransferase 1). The assay can be described thus: PRMT1 binders on small-molecule microarrays, primary screen, biochemical, small-molecule microarray, 635 nm fluorescence (AID 1088).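 Note: binding of Prmt1 protein to compounds spotted on small-molecule microarray slides.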 As to conditions: small-molecule microarray binding, higher = more signal.
Molecule `CC(C)(C)OC(=O)CC[C@]1(C(=O)NCC(O)CO)N=C(c2ccc(OCCCO)cc2)O[C@H]1c1ccccc1N=[N+]=[N-]` (some centres not stated) came in with a composite z-score of 0.98.

Consider `CCOC(=O)C1=CCC(c2cc3ccccc3[nH]2)N(CCN2CC(C(=O)OCC)=CCC2c2cc3ccccc3[nH]2)C1` (configuration not stated), for which the composite z-score was 1.4.

As for `COCC(=C=CC[C@H](O)c1ccccc1OCCO)C[C@H](O)COCc1ccccc1`, the composite z-score is 1.55.

Molecule `CN(C)CCCCNC(=O)[C@H]1C[C@H]2C(=O)N3CCC[C@H]3C(=O)N2[C@H]1c1cccc(OCCO)c1` displayed a composite z-score of 1.1.

In turn, `COCCCNC(=O)[C@@H]1c2ccccc2C(=O)N(Cc2ccc(OC(F)(F)F)cc2)[C@H]1c1ccc(CO)cc1` displayed a composite z-score of 1.34.

With `COc1ccc(C#Cc2ccc3c(c2)[C@]2(C(=O)N3)[C@H](C(=O)O)[C@H]3C(=O)O[C@H](c4ccccc4)[C@H](c4ccccc4)N3[C@@H]2c2ccccc2OCCO)cc1`, the composite z-score is 1.54.

For `O=C1O[C@H](Cc2ccccc2)[C@@H]2[C@H]3C=CCCC=C3CN2[C@H]1Cc1ccc(O)cc1`, the composite z-score is -1.14.
